MARV entry inh: inhibitors of Marburg virus binding or cell entry | Marburg virus pseudotyped entry inhibition, cell reporter | Potency, µM (top dose mostly 37.8 µM), for inactives: top-dose activity change, negative = inhibition, most hits filed as inhibitors | 300,000 compounds, 1.8% hits; calls by dose curve; tested in HEK293 cells; also: potency is read from the fitted curve at half-maximal effect; % is scaled to controls: 0 for no effect and ±100 for the full control effect
FMDV inh: blocks foot and mouth disease virus | 410,000 compounds, 1.2% hits | FMDV antiviral cell-based qHTS | Potency, µM (titrated, usually from 57.9 µM), without a hit: top-dose activity change, negative = inhibition, hits mostly inhibitors | AID 1159524; calls by dose curve; tested in HEK293T cells; also: read-out not given here; potency is read from the fitted curve at half-maximal effect; % is scaled to controls: 0 for no effect and ±100 for the full control effect; nearly all actives have a fitted effect of over 45% in size
SARS PLpro yeast: inhibitors of SARS-CoV papain-like protease in yeast; S. cerevisiae expressing SARS-CoV PLpro, growth rescue; Potency, µM (highest dose often 32.9 µM), inactives show at the highest dose activity, positive = growth rescue, actives largely listed as activators; 330,000 compounds, 0.19% hits; AID 485353; calls by dose curve; also: potency is read from the fitted curve at half-maximal effect; 0% is about no effect; nearly all actives have a fitted effect of over 55% in size
HCV inh: HCV inhibition | Huh7.5.1 HCVcc-Cre infection, luciferase reporter, 44 h | 340,000 compounds, 3.4% hits | Potency, µM (titrated, usually from 41.8 µM), for inactives: at the highest dose activity change, negative = inhibition, hits mostly inhibitors; active = well fitted inhibition curve with a large enough effect; inconclusive = small, poorly fitted or top-dose-only effect, or another doubt; inactive = no such curve, though single readings can be large or run the other way; also: potency is read from the fitted curve at half-maximal effect; % is scaled to controls: 0 for no effect and ±100 for the full control effect
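A cell-based infection assay in which seeded cells (1,000 per well) receive test compound after 4 h, are inoculated with HCVcc-Cre at approximately 0.5 moi, and are incubated 44 h before luminescence detection.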
Lassa entry inh: Lassa virus entry inhibition | Lassa virus pseudotype entry inhibition, cell reporter | Potency, µM (titrated, usually from 37.9 µM), inactives show at the highest dose activity change, negative = inhibition, actives largely listed as inhibitors | AID 540256 | 300,000 compounds, 1.2% hits; calls by dose curve; tested in HEK293 cells; also: potency is read from the fitted curve at half-maximal effect; % is scaled to controls: 0 for no effect and ±100 for the full control effect; nearly all actives have a fitted effect of over 50% in size
HCMV inh: human cytomegalovirus inhibition; HFF cells, HCMV-luciferase reporter, 72 h; active compounds read low; activity change, negative = inhibition, % at 57.5 µM; 410,000 compounds, 4.5% hits; AID 1259415; in the data active = activity change below about -60%; inconclusive = no clear call, values can overlap the other calls; inactive = above about -39%; also: % is scaled to controls: 0 for no effect and ±100 for the full control effect
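Steps: HFFs plated, 16 h 37C; compounds added; HCMV-luciferase added to MOI 1 PFU/cell; 72 h 37C; OneGlo reagent, 5 min room temperature; luminescence read, normalized to controls.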
* marks the source's active call; other numbers are inactive results; ? = inconclusive; . = not tested or not shown; + = active, no number; [ ] = another dose, or the depositor's remark. Rows were chosen to be rich in hits. Some 8% of all compounds tested hit in one or more screens of this group.

SMILES	MARV entry inh	FMDV inh	SARS PLpro yeast	HCV inh	Lassa entry inh	HCMV inh
Cc1oc(-c2ccc(Cl)cc2)nc1CN1CCCC(C(=O)NCc2ccccn2)C1 (stereo not given)	-10.6%	-4.9%	6.1%	?	3.2%	?
COC(=O)c1ccccc1NC(=O)CNC(=O)c1ccc(OC)cc1	-11.2%[46.1 µM]	7.3%	-1.0%	-0.1%	-27.6%[46.1 µM]	+
COc1ccc(CCNCC(=O)Nc2ccc(C)c(S(=O)(=O)N(C)C)c2)cc1	1.0%[46.1 µM]	-16.4%	-1.8%	?	?	-23.3
Cc1noc(C)c1NC(=O)N(C)C[C@H]1Oc2c(NC(=O)C3CCCCC3)cccc2C(=O)N([C@H](C)CO)C[C@@H]1C	.	37.8%	-5.3%	3.98µM*	.	-2.7
CC(C)CNC(=O)Nc1ccc(F)c(Cl)c1	-11.9%[46.1 µM]	93.5%	-2.0%	9.7%	-22.3%	88.1
CC(=O)N1CCC(=NNc2ccnc3cc(Cl)ccc23)CC1	-2.7%[46.1 µM]	4.6%	-6.3%	-16.9%	-6.5%[46.1 µM]	?
COc1cccc(-c2cc(C(=O)N3CCOCC3)no2)c1	10µM*	-0.9%	0.6%	14.1%	-21.0%[46.1 µM]	66.1
COc1cc(-c2noc(C)c2/C=C/c2ccc(OC(C)=O)cc2)cc(OC)c1OC	.	-12.8%	-2.6%	?	.	-64.7*
CCC(=O)Oc1c(Sc2ccc(Cl)cc2)c(C)nn1-c1ccccc1	19.5%[46.1 µM]	-19.6%	.	.	16.1%[46.1 µM]	-93.5*
CCN(CC)CCOC(=O)C1(c2ccccc2)CCCC1	-28.2%	.	9.6%	?	-0.2%	4.6
COc1ccc(NS(=O)(=O)c2cccc(NC(=O)COc3ccc(OC)cc3)c2)cc1	.	7.2%	0.9%	?	.	-32.0
Cc1cccc(C)c1NC(=O)C1N=Cc2ccccc2N=C1c1cccc(Br)c1 (stereo not given)	.	.	.	.	.	35.3
CN(C)c1ccc(C(=O)N/N=C/C23CC[C@@H](O)CC2(O)CC[C@@H]2[C@@H]3CCC3(C)C(C4=CC(=O)OC4)CCC23O)cc1 (stereo not given in full)	.	?	1.1%	-29.9%	.	-98.6*
COC(=O)c1sccc1NC(=O)Nc1ccc(Cl)c(Cl)c1	?	35.8%	-11.5%	?	-7.0%	-70.7*
CCc1cc(=O)oc2cc(C)cc(OCC(=O)NCCc3c[nH]c4ccccc34)c12	.	?	-4.8%	2.24µM*	.	-23.0
CCCCC(CC)COC(=O)c1ccccc1C(=O)OCC(CC)CCCC (stereo not given)	.	-9.8%	.	5.62µM*	.	54.2
COc1ccc(/C=C2\SC(=S)N(CCC(=O)NCCCn3ccnc3)C2=O)cc1	.	38.9%	4.1%	12.8%	.	-31.6
Cc1ccc(N2CCN(Cc3nnc(-c4ccc5c(c4)OCO5)o3)CC2)c(C)c1	1.2%[46.1 µM]	-9.1%	.	.	11.0%[46.1 µM]	4.4
O=C(NN=C1CCCC1)c1[nH]c2ccc(Br)cc2c1-c1ccccc1	8.91µM*	-13.2%	-0.1%	-11.0%	?	-90.6*
COC(=O)C(Nc1cc(OC)ccc1OC)(c1ccc(F)cc1)C(Nc1cc(OC)ccc1OC)c1ccc(Br)cc1 (stereo not given)	.	.	.	.	.	-7.2
CCNC1=C(Cl)C(=O)c2ccccc2C1=O	-18.5%	-25.1%	19.7%	?	-13.6%	-32.8
CCCCC[C@]12Cc3ccccc3C(O1)c1c(cc(C)oc1=O)O2	.	.	-4.3%[6.58 µM]	.	.	.
C[C@H](c1ccccc1)N1C[C@@H](COCc2ccccc2)Oc2cc(N3CCC[C@@H]3CO)ccc2S1(=O)=O	.	2.2%	.	.	.	-5.5
CCc1cccc(OCC(=O)Nc2ccc(S(=O)(=O)N3CCCC3)cc2)c1	-14.1%[46.1 µM]	-29.3%	-0.6%	11.2µM*	-29.0%[46.1 µM]	-26.9
S=C(Nc1ccc2nsnc2c1)NC1CCCCC1	?	57.7%	8.9%	-2.8%	-1.3%	-61.6*
CC(C)(C)c1ccc(C(=O)NCC(c2cccs2)S(=O)(=O)c2cccs2)cc1 (stereo not given)	.	0.0%	.	.	?	-34.0
O=C1[C@@H]2Cc3c([nH]c4ccccc34)C(c3ccccc3)N2C(=O)CN1C1CCN(Cc2ccccc2)CC1 (stereo not given in full)	?	-1.8%	-1.9%	-18.6%	?	-76.0*

Source: PubChem
